D1 potentiator = Potentiators of Human D1 Dopamine Receptor: qHTS; D(1A) dopamine receptor (Homo sapiens), P21728; hit rate 0.036% among 360,000; potentiation, % at 10 µM; AID 504651, 2011; HEK293 TREx D1 cells, calcium flux, dopamine EC20 potentiation; in the data active = potentiation above about 30%; note: 0% is about no effect
D3 ag = qHTS of D3 Dopamine Receptor Agonist: qHTS | hit rate 0.58% among 410,000 | D3R DiscoveRx beta-arrestin cells, luminescence, 90 min | AID 652048, 2013 | D(3) dopamine receptor (Homo sapiens), P35462 | max activation, %; in the data active = max activation above about 30%; note: 0% is about no effect
Target sequence (P35462 whole entry, looked up): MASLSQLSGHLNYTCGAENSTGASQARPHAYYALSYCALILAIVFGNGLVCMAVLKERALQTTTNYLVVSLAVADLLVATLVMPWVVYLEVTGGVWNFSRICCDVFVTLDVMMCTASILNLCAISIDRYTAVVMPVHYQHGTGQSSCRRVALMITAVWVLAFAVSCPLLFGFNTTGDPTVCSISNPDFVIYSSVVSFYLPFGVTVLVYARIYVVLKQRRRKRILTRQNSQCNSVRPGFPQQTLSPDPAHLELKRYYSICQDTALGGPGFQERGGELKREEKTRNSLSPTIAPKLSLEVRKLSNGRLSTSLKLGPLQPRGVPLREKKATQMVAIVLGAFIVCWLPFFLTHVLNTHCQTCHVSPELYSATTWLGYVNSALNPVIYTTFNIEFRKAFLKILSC
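Agonist-mode cell screen: cells plated at 1500/well and incubated overnight at 37 °C, then exposed to library compounds for 90 min at 37 °C. Detection reagent was added for 30–60 min at room temperature, and luminescence was read.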
D1 ag = Allosteric Agonists of the Human D1 Dopamine Receptor: qHTS; HEK293 T-REx D1 cells, calcium flux, agonist mode; hit rate 1% among 360,000; activation, % at 2 µM; AID 504660, 2011; in the data active = activation above about 30%; note: 0% is about no effect
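Tetracycline-induced HEK293 TREx D1 cells, force-coupled to calcium signalling, were dye-loaded with a no-wash calcium kit. Compound was pin-added after a 10 s baseline. Fluorescence was read kinetically at 1 cycle/s for 180 s, with calcium rises flagged as agonism.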
DRD3 antagonist = qHTS of D3 Dopamine Receptor Antagonist: qHTS. AID 652054, 2013. D3R cells, DiscoveRx beta-arrestin luminescence, antagonist mode; active compounds read low. hit rate 2.5% among 360,000. D(3) dopamine receptor (Homo sapiens), P35462. max response, negative = inhibition, %; in the data active = max response below about -50%; inconclusive = no clear call, values can overlap the other calls; note: % is set by controls: 0 for no effect and ±100 for the full control effect
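Cells plated overnight at 1500 cells/well, then exposed to library compounds with dopamine controls for 90 minutes at 37 degrees C. DiscoveRx reagent added for 30–60 minutes at room temperature; luminescence read, quantitative HTS format.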
Chronic BCR inh = qHTS Assay to Find Inhibitors of Chronic Active B-Cell Receptor Signaling. ABC-DLBCL IkBa-CBG/CBR reporter, luminescence ratio, 4 h. Potency, µM (highest dose often 46.1 µM), for inactives: at the top dose activity change, negative = inhibition, usual class: inhibitors. hit rate 0.05% among 340,000. AID 493014, 2011; active = well fitted inhibition curve with a large enough effect in the signal ratio, with a control signal flat, not every such curve was filed as active; inconclusive = small, poorly fitted or top-dose-only effect, or effect the other way, or a change in a side signal; the % refers to the signal ratio;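 note: potency is the fitted concentration of half-maximal effect; plate controls were basal doxycycline-induced cells for no effect and cells given 10 µM MG132 for full effect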
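Doxycycline induced both beetle luciferases in TMD8 lymphoma cells; IKK-driven degradation limits the IkappaBalpha-fused green signal, while red luminescence normalises for cell number and nonspecific effects. Compounds tested up to 46 uM, 4 hrs.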
D1 antagonist = Antagonist of Human D 1 Dopamine Receptor: qHTS; hit rate 3.2% among 360,000; D(1A) dopamine receptor (Homo sapiens), P21728; HEK293 TREx D1 cells, calcium flux, dopamine EC80; active compounds read low; activity change, negative = inhibition, % at 10 µM; in the data active = activity change below about -30%; note: % is set by controls: 0 for no effect and ±100 for the full control effect
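Using tetracycline-induced force-coupled D1 Hek293 cells and a calcium dye, signals were followed for 180 s after compound, then for 180 s after EC80 dopamine, to detect inhibitors.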
* = called active by the depositor; ? = inconclusive; nt = no result shown. An excerpt weighted towards active compounds, which were near 6% of everything screened.

SMILES	D1 potentiator	D3 ag	D1 ag	DRD3 antagonist	Chronic BCR inh	D1 antagonist
CCOc1ccc(S(=O)(=O)N(C)c2ccc(OCC(=O)NCC3CCCCC3)cc2)cc1	nt	-11	nt	-79*	-6%	nt
COc1ccc(NC(=O)CC2CCCC2)cc1OC	-5	5	3	4	-1%	-46*
Cc1nn(CC(=O)NCc2ccc(F)cc2)c2ccccc12	0	-10	-2	nt	nt	5
O=C(CO)[C@@H](O)[C@H](O)[C@@H](O)CO	nt	-16	nt	nt	nt	nt
COc1cc(C)c(C(=O)Oc2cc(C)c(C(=O)O)c(O)c2C)c(O)c1C(=O)O	3	2	1	5	-3%	6
COc1cc2c(cc1OC)C1O[C@](CCCCN3C(=O)c4ccccc4C3=O)(C2)OC2=C1C(=O)OC1(CCCCC1)C2	0	nt	0	nt	?	0
Cc1ccsc1/C=N/NC(=O)c1ccc2ccccc2c1	-11	-21	0	?	?	-49*
CCN(c1ccccc1)S(=O)(=O)c1ccc(Cl)c(NC(=O)CSc2nc(N)cc(=O)[nH]2)c1	nt	-5	nt	?	nt	nt
CCCCOC(=O)c1ccc(O)cc1	-3	0	-4	-13	?	7
CC(C)CCNc1ncnc2c1cnn2-c1cccc(Cl)c1	-1	11	-1	nt	20%	-18
COCCNc1nc(SC)nc2sc3c(c12)CCN(C)C3	-1	-9	1	-9	0%	-1
O=C(NCc1ccc2c(c1)CCN2C(=O)c1ccncc1)c1ccccc1Br	-4	1	9	nt	-4%	-31*
Cc1ccc(SCC(=O)Nc2ccc(N3CCN(C)CC3)c(F)c2)cc1	-12	-12	4	-53*	?	-59*
C1=CC2CC1CC2CN1CCN(Cc2ccccc2)CC1 (stereo unspecified)	-5	-22	3	-53*	29%	-18
Cc1cc(C)c(C)c(OCCCCN2CCCCC2)c1	2	-24	4	-55*	-3%	-12
CC1(Oc2cccc(C#N)c2)CCN(Cc2ccccc2OC(F)F)C1 (stereo unspecified)	nt	-10	nt	-89*	nt	nt
NNC(=O)c1ccccc1OCc1ccccc1	1	1	0	21	?	5
OC(CNC1CCCCCC1)COc1cccc2ccccc12 (stereo unspecified)	0	-20	45*	-75*	?	-15
O=C1CCSC2(C(=O)N(Cc3ccc(F)cc3)c3ccccc32)N1c1cccc(F)c1 (stereo unspecified)	-5	3	4	nt	nt	8
CC(C)CNC(=O)C1(C)CCCN1C(=O)c1c(Cl)cccc1Cl (stereo unspecified)	nt	8	nt	18	nt	nt
CCCCN(CC(=O)NC1CCCC1)C(=O)C(=O)Nc1ccc2c(c1)OCCO2	-10	8	7	-15	-2%	-36*
COc1ccccc1CCN1CCCC(CN(C)C(=O)c2ccco2)C1 (stereo unspecified)	-22	-15	2	?	0%	-50*
CC(C)(C)C1CCc2c(sc(NC(=O)CSc3ncn[nH]3)c2C#N)C1 (stereo unspecified)	4	36*	1	21	?	17
CCOC(=O)[C@H](CCc1ccccc1)N[C@@H](C)C(=O)N1[C@H](C(=O)O)C[C@@H]2CCC[C@@H]21	nt	17	nt	25	nt	nt
CCN(CC)CCCNC(=O)c1cc2c(Cl)nc3ccccc3c2s1	-1	-28	0	-54*	?	13
SMILES	D1 potentiator	D3 ag	D1 ag	DRD3 antagonist	Chronic BCR inh	D1 antagonist
CCOC(=O)Cc1cc(=O)[nH]c(/N=C(\N)Nc2ccc(C)cc2C)n1	-31	3	4	25	1%	-38*
C[C@@H](CN1C2=NC[C@H](C)N2C[C@H]1Cc1ccc(O)cc1)NC(=O)CCC1CCCCC1	-4	-84	-3	-66*	-1%	1
CCCNC(=O)Cn1nc(-c2ccc(OC)cc2)c2cnc3ccc(F)cc3c21	-4	-11	2	nt	nt	-4
O=C(CSC(=S)N1CCCC1)N(Cc1nnc(-c2ccccc2Cl)o1)C1CC1	nt	2	5	6	?	-67*
CCN1CCN(C(=S)Nc2ccc(Cl)c(Cl)c2)CC1	-1	-31	20	-50*	3%	3
Cc1ccccc1NC(=O)c1ccc(CN2CCC(Cc3ccccc3)CC2)cc1	-19	-19	18	-64*	?	-57*
Clc1ccc2oc(-c3ccccc3)nc2c1	2	-7	3	14	?	-1
COc1ccc(CNc2nc(-c3ccco3)nn2S(=O)(=O)c2ccc3ccccc3c2)cc1OC	3	-6	0	nt	nt	8
O=C(NNc1ccc(C(F)(F)F)cc1[N+](=O)[O-])c1ccc(NS(=O)(=O)c2ccc(F)cc2)cc1	-3	-25	0	-73*	?	4
CCN(CCCNC(=O)c1cc2c(=O)n(C)c3ccccc3c2s1)c1ccccc1	-1	-15	1	nt	nt	3
Cc1ccc(CCNC(=O)c2ccc3c(=O)n(-c4ccc(C)cc4)c(=O)[nH]c3c2)cc1	0	12	-1	nt	nt	7
CCn1c(C)c(C2N3CC4(C)CN2CC(C)(C3)C4=O)c2ccccc21 (stereo unspecified)	0	0	2	nt	nt	4
COc1cc(N)c(Cl)cc1C(=O)N[C@@H]1CCN(CCCOc2ccc(F)cc2)C[C@@H]1OC	-3	nt	4	nt	?	-58*
CCOc1cccc(C(=O)Nc2cccc(-c3nnc(-c4ccccc4)o3)c2)c1	-7	39*	6	51	?	0
COc1ccccc1CNC(=O)CCn1c(=O)c2ccccc2n(CC(=O)Nc2ccc(C)cc2Cl)c1=O	-2	-16	-2	nt	nt	-1
Cc1ccc(O)c(C(=O)c2cc(C#N)c3nc4ccccc4n3c2)c1	8	10	62*	10	?	7
O=C(CN1C2=NCCN2c2ccccc21)c1ccc(Br)cc1	-4	-2	8	?	?	3
CCN(CC)Cc1c(C(=O)N/N=C/c2ccncc2)nnn1-c1nonc1N	-6	-11	3	-19	1%	0
O=C(Nc1nc(-c2cccs2)cs1)c1cccc(S(=O)(=O)N2CCCCC2)c1	-4	-7	4	-69*	?	7
Oc1ccc(F)c(CN2CCN(c3ncc(Cc4ccccc4)cn3)CC2)c1	nt	-4	nt	-10	nt	nt
Cn1c(N)c(C(=O)COC(=O)/C=C/c2cccc(Br)c2)c(=O)n(C)c1=O	-1	-2	5	8	0%	-33*
CCC(C)NC(=O)c1ccc2nc(CCc3ccccc3)oc2c1 (stereo unspecified)	-4	-5	0	nt	nt	-2
Cc1ccc([N+](=O)[O-])c(OCCN2CCCCCC2)c1	-14	-14	4	-90*	8%	2
